TRHR PAM: allosterically enhances the human TRH receptor; 360,000 compounds, 0.66% hits; P34981; TRHR cells, fluo-8 calcium fluorescence, EC20 TRH enhancement; enhancement, % at 2 µM; in the data active = enhancement above about 30%
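TRHR-expressing cells loaded with fluo-8 calcium dye were read kinetically (ex 480/em 530) during compound addition, then stimulated with an EC20 of TRH (10 nM final). Enhancement of the Gq-mediated intracellular calcium response was scored.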
D1 antagonist: human D1 dopamine receptor antagonism. AID 504652. HEK293 TREx D1 cells, calcium flux, dopamine EC80; active compounds read low. 360,000 compounds, 3.2% hits. P21728. activity change, negative = inhibition, % at 10 µM; in the data active = activity change below about -30%
Target sequence (P21728 whole entry, looked up): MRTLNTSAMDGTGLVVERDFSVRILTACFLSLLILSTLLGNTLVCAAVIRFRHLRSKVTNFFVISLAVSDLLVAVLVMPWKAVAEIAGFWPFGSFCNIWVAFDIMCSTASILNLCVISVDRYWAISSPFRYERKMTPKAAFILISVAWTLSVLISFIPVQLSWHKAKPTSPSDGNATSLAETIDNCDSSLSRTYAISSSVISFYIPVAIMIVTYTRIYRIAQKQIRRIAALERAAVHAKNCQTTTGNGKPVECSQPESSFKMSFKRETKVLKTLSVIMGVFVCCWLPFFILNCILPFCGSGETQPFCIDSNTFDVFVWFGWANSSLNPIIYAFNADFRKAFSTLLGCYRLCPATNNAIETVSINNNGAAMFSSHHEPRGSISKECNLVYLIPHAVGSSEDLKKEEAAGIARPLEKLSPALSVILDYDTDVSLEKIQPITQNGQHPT
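Tetracycline-induced HEK293 T-REx cells with force-coupled D1 receptor were loaded with a no-wash calcium dye. Compound was added after a 10 s baseline and read kinetically for 180 s; EC80 dopamine was then added and calcium flux followed another 180 s.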
TRHR ag: TRH receptor (human) agonism. P34981. TRHR cells, calcium flux fluo-8, FDSS agonist mode. activation, % at 2 µM. 360,000 compounds, 0.18% hits
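Fluo-8-loaded TRHR cells; 10 s baseline, compound added, kinetic Ca2+ fluorescence read 1/s, agonist mode.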
D1 potentiator: enhances dopamine response at the human D1 receptor; P21728; 360,000 compounds, 0.036% hits; potentiation, % at 10 µM; HEK293 TREx D1 cells, calcium flux, dopamine EC20 potentiation; AID 504651; in the data active = potentiation above about 30%
D1 ag: activates the human D1 dopamine receptor; activation, % at 2 µM; 360,000 compounds, 1% hits; HEK293 T-REx D1 cells, calcium flux, agonist mode; P21728; AID 504660
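Agonism was scored from calcium flux recorded over 180 s (1 read/s) after pintool compound addition, following a 10-cycle baseline. Cells were inducible force-coupled HEK293 TREx D1, plated overnight at 30 C and loaded with no-wash calcium dye.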
Numbers stand for hits; i = inactive; nt = no result given; ! = a repeat was not active. Compounds with a hit are over-represented: about 4.7% of the library has one in this group of screens. Rule as the data show it, unless noted: active = activation above about 30%; inactive = the rest.

SMILES	TRHR PAM	D1 antagonist	TRHR ag	D1 potentiator	D1 ag
COc1cc(Cl)c(C)cc1NC(=O)c1nn(C)c2c1CSc1ccccc1-2	i	i	i	i	i
Cc1ccc(C)c(Cn2c(=O)n(-c3ccccc3)c(=O)c3c4c(sc32)CCCC4)c1	i	i	i	i	i
Cc1ccc(C(=O)O/N=C(\N)c2cccc([N+](=O)[O-])c2)cc1	i	i	i	i	i
COc1ccc(OC)c(Nc2ncnc3c2cnn3-c2cccc(Cl)c2)c1	i	i	i	i	i
CC(=O)N1CCC(N(C(=O)Nc2ccc(C)c(F)c2)C(C)C)CC1	i	-48.0	i	i	i
O=C(NCCN1CCN(c2ccccc2)CC1)Nc1cccc(Br)c1	i	-44.6!	i	i	49.5
CCOc1ccccc1NC(=O)c1ccc(S(=O)(=O)N2CCCCC2)cc1	32.1	i	i	i	i
CCNS(=O)(=O)c1ccc(NC(=O)Nc2cc(C)ccc2OC)cc1	i	-37.0	i	i	i
CCc1ccccc1Nc1cc(C(=O)NC(C)c2ccccc2)c2ccccc2n1 (stereo unspecified)	i	i	i	i	i
Cc1sc2ncn(CC(=O)NCC3COc4ccccc4O3)c(=O)c2c1S(=O)(=O)N1CCCCC1 (stereo unspecified)	i	-37	i	i	i
Cc1ccc2[nH]c(-c3ccccc3)cc(=O)c2c1	i	i	i	i	i
Cc1ccsc1C1C=C(c2cccc(Br)c2)Nc2ncnn21 (stereo unspecified)	i	i	i	i	42.7
O=C(COC(=O)c1ccc(O)cc1O)Nc1cccc2ccccc12	35	i	i	i	i
CC(C)Oc1ccccc1NC(=O)CSc1nc2ccccc2c(=O)n1C	i	i	i	i	i
COc1ccc(/C=N\NC(=O)CCN2CCN(c3ccccc3)CC2)cc1OC	i	i	i	i	i
O=C(CCCOc1ccccc1)Nc1nncs1	i	-35	i	i	i
N#C/C(=C\c1c[nH]c2ccccc12)C(N)=O	i	i	i	i	i
Cc1nn(CC(=O)NCCN2CCCCCC2)c(=O)c2nn(-c3ccccc3)c(C)c12	i	i	i	i	i
CN(Cc1nc(Cc2ccccc2F)no1)Cc1cccc2ncccc12	i	-40	i	i	i
O=[N+]([O-])c1cc(Cl)c2cccnc2c1O	i	i	i	i	30
COc1cc(/C=C(\C#N)C(=O)c2ccc(O)c(O)c2)cc(I)c1O	i	i	i	i	37.8
COc1cccc(-n2c(-c3ccco3)nc3c(cnn3-c3ccc(C)cc3)c2=O)c1	i	i	i	i	i
Cc1ccc(-c2c(C(=O)N/N=C/c3ccoc3)nnn2-c2nonc2N)cc1	i	i	i	i	44
CCOc1ccc(C2c3c(oc4ccccc4c3=O)C(=O)N2Cc2ccc3c(c2)OCO3)cc1 (stereo unspecified)	i	i	i	i	i
Cc1n[nH]c(C)c1CCc1nc2c3ccccc3nc(SCC(=O)Nc3ccc(F)cc3)n2n1	i	i	i	i	i
SMILES	TRHR PAM	D1 antagonist	TRHR ag	D1 potentiator	D1 ag
Cc1ccnc(NC(c2cc(C)ccc2O)c2ccc3cccnc3c2O)c1 (stereo unspecified)	i	-49.7	i	i	i
CCCS(=O)(=O)c1nc(S(=O)(=O)c2ccc(C)cc2)c(N2CCC(C)CC2)s1	i	i	i	i	i
CCOc1ccc(CCNC(=O)COC(=O)c2ccc(C)c([N+](=O)[O-])c2)cc1OCC	i	-47	i	i	i
O=C(Nc1ccc(F)cc1)c1sc(Cl)nc1-c1ccccc1	i	i	i	i	i
Cc1cccc(NC(=O)c2nc[nH]c2C(=O)N[C@@H](C)C(=O)OCc2ccccc2)c1	i	-33.0	i	i	i
CCOC(=O)N1CCN(/C=C(\C#N)c2nc3ccccc3s2)CC1	i	i	i	i	32
Cc1ccc(NC(=O)COc2ccccc2)cc1S(=O)(=O)N1CCCCCC1	i	i	i	i	i
O=S(=O)(Cc1ccccc1Cl)N1CCCC1	i	nt	i	i	i
Cc1ccc(CNC(=O)COC(=O)c2ccc(S(=O)(=O)N3CCCC3)cc2)cc1	i	-30	i	i	i
